SMILES strings stand for the structures. Structures can show the parent of a compound that is named as a salt. Out of some 5,300 compounds screened, about 130 (2.5%) showed an effect of 50% or more. The sample as a whole holds a higher share of strong results than the screen did.

The record followed here is publication PMC12670160, “A drug-repurposing screen of FDA- and EMA-approved drugs identifies two NF-κB inhibitors active against eumycetoma” (Journal of Antimicrobial Chemotherapy, 2025).

The test system of this assay is M. mycetomatis strain mm55. The settings on record: primary screen, metabolic activity vs growth control; 96 h, 2 µM; inhibitor.
Consider `CNC(=O)c1ccc2cc([C@]3(O)CCn4cncc43)ccc2c1` [ONC0004670, tak700 orteronel], for which the “% viability” value turned out to be 115.9%. Turning to `Cc1c(N)nc([C@H](CC(N)=O)NC[C@H](N)C(N)=O)nc1C(=O)N[C@H](C(=O)N[C@H](C)[C@@H](O)[C@H](C)C(=O)N[C@H](C(=O)NCCc1nc(-c2nc(C(=O)NCCCNCCCCN)cs2)cs1)[C@@H](C)O)[C@@H](O[C@@H]1O[C@@H](CO)[C@@H](O)[C@H](O)[C@@H]1O[C@@H]1O[C@H](CO)[C@@H](O)[C@H](OC(N)=O)[C@@H]1O)c1cnc[nH]1` [ONC0002990, bleomycetin], the “% viability” value was 3.217%. For `C[N+](C)(C)[C@@H](Cc1c[nH]c(=S)[nH]1)C(=O)O` [ONC0003509, lergothioneine], the “% viability” value was found to be 51.74%. For the molecule `CCO/N=C(/C(=O)N[C@@H]1C(=O)N2C(C(=O)O)=C(Sc3nc(-c4cc[n+](C)cc4)cs3)CS[C@H]12)c1nsc(NP(=O)(O)O)n1` [ONC0002991, ceftarolinefosamil], the “% viability” value is reported as 80.17%. Turning to `NC(=O)[C@H]1CCS[C@@H]2C[C@]3(CCCN3C(=O)Cc3ccc(NC(=O)COc4ccc(Cl)cc4Cl)cc3)C(=O)N12` [ONC0001082, st 2825], the “% viability” value is reported as 47.43%. On to `COc1ccc(NS(=O)(=O)c2ccc(N=Nc3ccc(O)c(C(=O)O)c3)cc2)nn1` [ONC0003399, salazodine], for which the “% viability” value is given as 47.95%. For `Nc1ncnc2c1ncn2[C@H]1O[C@@H](C(=O)N2CCN(CC(=O)Nc3cccc4c3CNC4=O)CC2)[C@H](O)[C@@H]1O` [ONC0001619, eb47], the “% viability” value is listed as 55.83%. With `Cc1cc(O)c(-c2ccc([C@@H](C)CN)cc2)c2c1[nH]c(=O)c1sccc12` [ONC0001173, ots514], the “% viability” value is listed as 81.93%. In the case of `CNCCN(C)Cc1c[nH]nc1-c1ccc(O[C@H]2C[C@H](OCCC3CCOCC3)C2)cc1.Cl` [ONC0000962, epz020411 hydrochloride] it was 79.33%. With `C[C@@]1(O)[C@H](O)[C@@H](CO)O[C@H]1n1cnc2c(=O)[nH]c(N)nc21` [ONC0005603, 2cmethylguanosine] the figure was 96.86%; with `CN(C)c1ccc(C(=C2C=CC(=[N+](C)C)C=C2)c2ccc(N(C)C)cc2)cc1` [ONC0000415, gentian violet], 35.99%. Regarding `Cc1coc2c1C(=O)C(=O)c1c-2ccc2c1CCCC2(C)C` [ONC0005254, tanshinone iia tanshinone b], the “% viability” value came out at 103.2%.

As to `C[C@]12C=CC(=O)C=C1CCC1C2[C@@H](O)C[C@@]2(C)C1CC[C@]2(O)C(=O)COP(=O)(O)O` (stereo partly drawn) [ONC0004116, prednisolone sodium phosphate], the “% viability” value was found to be 116.3%. Turning to `CCN(CC)CCN1C(=O)C(=Cc2ccc(OC)cc2)Nc2ccccc21` [ONC0005609, caroverine], the “% viability” value came out at 42.25%. In the case of `COc1ccc(NS(=O)(=O)c2ccc(N)cc2)nn1` [ONC0000622, sulfamethoxypyridazine], the “% viability” value was 113.3%.

As to `CC[C@@]1(C2O[C@@H](C3O[C@@](O)(CO)[C@H](C)C[C@@H]3C)C[C@@H]2C)CC[C@H]([C@]2(C)CC[C@]3(C[C@H](O)[C@@H](C)[C@@H]([C@@H](C)[C@@H](OC)[C@H](C)C(=O)O)O3)O2)O1` (stereo partly drawn) [ONC0004087, monensin sodium], the “% viability” value came to 133.1%. On to `Nc1nc2nc[nH]c2c(=S)[nH]1` [ONC0003925, tioguanine], for which the “% viability” value is listed as 107.9%.

For the molecule `Clc1cccc(Cl)c1N=C1NCCN1` [ONC0004193, clonidine hydrochloride], the “% viability” value stood at 96.49%. With `CCCCCCc1ccc(O)cc1O` [ONC0000355, hexylresorcinol], the “% viability” value is 72.69%. With `CC(=O)Nc1ccc(OCC(O)CNC(C)C)cc1` (stereo not drawn) [ONC0002176, practolol], the “% viability” value was 73.91%.

Take `O=C(Nc1ccc([N+](=O)[O-])cc1Cl)c1cc(Cl)ccc1O` [niclosamide]: the “% viability” value turned out to be 70.84%.

`CCn1cc(-c2cccc(C(F)(F)F)c2)c2sc(C(=N)NC3CCS(=O)(=O)CC3)cc2c1=O` [ONC0001085, ibrd9]: the “% viability” value was found to be 45.4%. In the case of `Cc1sc(C)c2c1CCC=C2c1cnc[nH]1` [ONC0000248, tcg1000] it was 71.17%.

As to `Cc1cccc(C)c1NC(=O)CN1CCN(CCCC(c2ccc(F)cc2)c2ccc(F)cc2)CC1` [ONC0002360, lidoflazine], the “% viability” value is listed as 112.8%. Take `CCCCCCCCc1ccc(CCC(N)(CO)CO)cc1` [ONC0005159, fingolimod fty720 hcl]: the “% viability” value is reported as 130.1%. On to `Cc1ccc(C(C)C)c(OC=C2NCCN2)c1` [ONC0005561, tymazoline], for which the “% viability” value is listed as 90.75%. In the case of `CCCCCC(O)c1cccc(OCc2ccc3ccccc3n2)c1` (stereo not drawn) [ONC0005481, rev5901 l655238], the “% viability” value was 92.78%. For `CC(=O)OCC(=O)[C@@]12OC(C)(C)O[C@@H]1CC1C3C[C@H](F)C4=CC(=O)C=C[C@]4(C)[C@@]3(F)[C@@H](O)C[C@@]12C` (stereo partly drawn) [ONC0000518, fluocinonide], the “% viability” value is 69.32%. Take `C[C@H](O[C@H]1OCCN(Cc2n[nH]c(=O)[nH]2)[C@H]1c1ccc(F)cc1)c1cc(C(F)(F)F)cc(C(F)(F)F)c1` [ONC0004612, aprepitant mk0869]: the “% viability” value is 34.22%.

For the molecule `CC(COc1ccccc1)NC(C)[C@H](O)c1ccc(O)cc1` (stereo partly drawn) [ONC0000598, isoxsuprine hydrochloride], the “% viability” value turned out to be 84.27%. With `C1CCC(/N=C(\NC23CC4CC(CC(C4)C2)C3)N2CCOCC2)CC1` [ONC0002564, pnu37883] the figure was 92.95%; with `CN1CCN(C(=O)CN[C@@H]2C[C@H]2c2ccc(OCc3ccccc3)cc2)CC1` [ONC0000424, rn1], 85.6%; with `c1cnc(NCc2ccc(CNc3ncccn3)cc2)nc1` [ONC0002000, msx122], 83.13%. As for `c1ccc(-c2ncc(CN3CCN(c4ncccn4)CC3)[nH]2)cc1` [ONC0000007, ngd941], the “% viability” value came out at 130.5%. Consider `[2H]C([2H])([2H])C(=O)Nc1c(I)c(C(=O)O)c(I)c(C(=O)NC)c1I` [ONC0002149, iothalamic acidd3], for which the “% viability” value was 66.44%. On to `CC(C)N[C@@H]1CCn2c(=O)[nH]c3cccc(c32)[C@H]1O` [ONC0001941, zilpaterolhcl], for which the “% viability” value is on record as 67.69%.
